Assay results as given in PubChem BioAssay AID624296 (National Center for Advancing Translational Sciences (NCATS), 2012).
The campaign covered roughly 350,000 compounds. About 9,900 (2.8%) were called active. Roughly 15% stayed inconclusive and do not appear here. Calls come from the whole dose curve; as a rule, active = well fitted activation curve with a large enough effect; inconclusive = small, poorly fitted or top-dose-only effect; inactive = no such curve, though single readings can be large or run the other way. What follows is part of a selection rich in actives, with near analogues and random picks from the rest.

Assay: A quantitative high throughput screen for small molecules that induce DNA re-replication in MCF 10a normal breast cells. For activity, positive = re-replication: % of control where 0% means no effect. Note: nearly all actives have a fitted effect of over 50% in size.
Details: MCF 10A DNA re-replication, Hoechst nuclear intensity, 48 h; series mostly up to 46.1 µM; activity, positive = re-replication: at the top concentration
Potency is the fitted concentration of half-maximal effect.

Structure (SMILES) | activity, positive = re-replication | Potency
CC(=O)c1c(C)[nH]c(C(=O)COC(=O)c2cccs2)c1C | 0.382% (inactive) | 
COc1cc(NC(=O)c2ccccc2NS(=O)(=O)c2ccc(Cl)s2)cc(OC)c1 |  | 14.6 µM (active)
O=C(/C=C/c1ccccc1[N+](=O)[O-])OC1CCCCC1=O (stereo not drawn) | -9.38% (inactive) | 
Nc1nonc1-n1nnc(C(=O)N/N=C/c2cc(Br)ccc2O)c1CSC1=NCCS1 |  | 10.3 µM (active)
Cc1cccc2cc3c(N)c(C(=O)N4CCCc5ccccc54)sc3nc12 |  | 1.3 µM (active)
CC(=O)c1sc(N/N=C/c2ccc(C(C)C)cc2)nc1C |  | 13 µM (active)
CCOC(=O)c1ccccc1NS(=O)(=O)c1ccc(OC)cc1 |  | 16.4 µM (active)
O=C(CCNS(=O)(=O)c1ccccc1)NCCCc1ccccc1 | 1.7% (inactive) | 
CCC(=O)Nc1ccc(Nc2nc(Cl)nc(Nc3ccc(NC(=O)CC)cc3)n2)cc1 | 0.0779% (inactive) | 
O=S(=O)(Cc1ccc(Cl)cc1Cl)c1ccc(Cl)cc1 |  | 0.651 µM (active)
COc1cc(C2CC(=O)Oc3cc(OC)c(OC)c(OC)c32)cc(OC)c1OC (stereo not drawn) | 2.66% (inactive) | 
Cc1ccc(-c2nn(-c3ccccc3)cc2C(=O)Nc2cccc(S(=O)(=O)N3CCOCC3)c2)cc1 | 1.34% (inactive) | 
CCc1nc(C)cn1S(=O)(=O)c1cc([N+](=O)[O-])ccc1Cl |  | 6.51 µM (active)
CC(=NNC(=O)c1ccncc1)c1ccc(Cl)c(Cl)c1 | -0.649% (inactive) | 
COc1ccc(/C=N/Nc2nc3ccccc3c(=O)[nH]2)cc1 | 0.203% (inactive) | 
CN(Cc1ccc(CNC[C@H]2O[C@@H](n3cnc4c(N)ncnc43)[C@H](O)[C@@H]2O)o1)S(C)(=O)=O | -3.25% (inactive) | 
CCOCc1c(C(=O)N2CCN(Cc3ccc(Br)s3)CC2)oc2ccccc12 | 12.6% (inactive) | 
CCCn1nc(NS(=O)(=O)c2ccccc2)c2cc3cc(C)ccc3nc21 | 0.575% (inactive) | 
O=C(NCc1ccccc1)C1=C[C@@H](c2ccccc2)C[C@@H](OCCCCO)O1 |  | 16.4 µM (active)
COc1cccc(N2CCN(CC(=O)Nc3ccnn3C3CCCC3)CC2)c1 | 8.58% (inactive) | 
O=C(Nc1ccccc1)/C(=C/c1ccc([N+](=O)[O-])cc1)NC(=O)c1ccccc1 | -1.1% (inactive) | 
O=C1C=C(c2cccc(Br)c2)C[C@@H](c2ccc(F)cc2)C1 | 5.52% (inactive) | 
NC(=O)C(=O)N/N=C/c1ccc([N+](=O)[O-])o1 |  | 26.6 µM (active)
Cc1ccc(S(=O)(=O)N(C)C2(C)CCS(=O)(=O)C2)cc1 (stereo not drawn) | 1.42% (inactive) | 
O=C(C1CC(=O)N(C2CCCC2)C1)N1CCN(c2cccc(C(F)(F)F)c2)CC1 (stereo not drawn) | 0.122% (inactive) | 
Cc1nc2ccc(NC(=O)C3CCCCC3)cc2s1 | -6.42% (inactive) | 

Structure (SMILES) | activity, positive = re-replication | Potency
Cc1cccc(NC(=O)c2ccc([N+](=O)[O-])o2)c1 |  | 2.91 µM (active)
NN=C(NN=Cc1ccccc1)c1ccccc1 | 18.1% (inactive) | 
Cc1ccc(Cn2c(C)c3cnn(CC(=O)NCCN4CCOCC4)c(=O)c3c2C)cc1 | -2.54% (inactive) | 
CN(CC(=O)Nc1ccc(Cl)c(C(F)(F)F)c1)C(=O)CCC(=O)c1ccccc1 | 9.45% (inactive) | 
COc1ccc(C(=O)NCC2CCCCC2)cc1S(=O)(=O)N1CCCC1 | -4.77% (inactive) | 
OC1CCCN(c2ncnc3c2nnn3Cc2c(F)cccc2Cl)C1 (stereo not drawn) |  | 16.4 µM (active)
COC[C@@H]1NS(=O)(=O)c2ccc(Br)cc2O[C@H]1c1ccccc1 | -6.09% (inactive) | 
COC(=O)c1ccc(CSc2nnc(N)s2)o1 | 2.09% (inactive) | 
N#Cc1nc(COc2ccc(-c3ccccc3)cc2)oc1NCc1cccnc1 |  | 7.94 µM (active)
COc1ccc(S(=O)(=O)N2CCN(CC(=O)N3c4ccccc4CC3C)CC2)cc1OC (stereo not drawn) | 6.54% (inactive) | 
CCCN=C1N(C)C[C@@H]2[C@@H]3C(=O)N(Cc4ccccc4)C(=O)[C@@H]3[C@](C)(C(=O)OC)N12 | 1.39% (inactive) | 
O=S(=O)(NCCc1ccccn1)c1cc(Cl)cc(Cl)c1O | 12.3% (inactive) | 
COCCNC(=O)c1ccc2nc(Cc3ccc(OC)c(OC)c3)oc2c1 |  | 3.26 µM (active)
CC1Sc2ccc(C(=O)NCc3ccccc3Cl)cc2NC1=O (stereo not drawn) | -4.42% (inactive) | 
O=C1CC(c2ccccc2)C(c2ccccc2)=NN1 (stereo not drawn) | -1.02% (inactive) | 
CCC(CO)Oc1cc(NC(=O)c2ccc(Cl)cc2)c2ncn(C(C)C)c2c1 (stereo not drawn) | 0.301% (inactive) | 
Cc1ccc(-c2noc(CC(c3ccccc3)c3ccccc3)n2)cc1 | 19.8% (inactive) | 
COc1ccc(C(C[N+](=O)[O-])n2nc(C)cc2C)cc1 (stereo not drawn) |  | 13 µM (active)
Cc1nn(-c2ccccc2)c(C)c1C(=O)OCC(=O)NC(=O)NC1CCCCC1 | 5.35% (inactive) | 
N#CCC(=O)N/N=C/c1cn(Cc2ccc3ccccc3c2)c2ccccc12 |  | 10.3 µM (active)
COc1cc2ccccc2cc1C(=O)Nc1ccc(NC(=O)c2cccs2)cc1 | 5.54% (inactive) | 
O=C(COC(=O)c1ccccc1)c1ccc2c(c1)OCCO2 | 4.61% (inactive) | 
O=C(NCCN1CCOCC1)c1ccc2c(c1)ncn2C1CCCC1 | -3.91% (inactive) | 
Cc1ccc(S(=O)(=O)N2CCN(C(=O)CN3C(=O)NC(C)(c4ccc(Cl)cc4)C3=O)CC2)c(C)c1 (stereo not drawn) | -1.48% (inactive) | 
Cc1cc(C)nc(SCC(=O)c2ccc(Cl)cc2)n1 | -3.83% (inactive) | 
CC(C)N(C(=O)CSc1nnc(NC2CC2)s1)c1ccccc1 | 3.83% (inactive) | 

Structure (SMILES) | activity, positive = re-replication | Potency
O=C(NNC(=O)c1ccc(Cl)nc1)c1ccc(Br)cc1 | -31.3% (inactive) | 
CCc1ccc2c(c1)C(c1ccc([N+](=O)[O-])cc1)=NNC(c1ccccc1)=N2 | 1.73% (inactive) | 
Cc1ccc(NS(=O)(=O)c2ccc(C(C)C)cc2)cc1S(=O)(=O)N1CCOCC1 | 3.51% (inactive) | 
CCN1CCN(CCNC(=O)c2ccc(/C=C3/Sc4ccccc4N(Cc4cccc(C)c4)C3=O)cc2)CC1 |  | 6.51 µM (active)
CC(NC(=O)c1ccccc1)C(=O)OCC(=O)Nc1cccc(S(=O)(=O)N2CCCC2)c1 (stereo not drawn) | -5.95% (inactive) | 
CCOC(=O)C(CO)NC(=O)C1(NC(C)=O)CCCC1 (stereo not drawn) | -0.0355% (inactive) | 
Cc1cc(C)c(C#N)c(SCC(=O)N(CC(C)C)C2CCS(=O)(=O)C2)n1 (stereo not drawn) | 0.222% (inactive) | 
N#Cc1c2c(c(-c3ccccc3)[nH]c1=O)CCCC2 | -3.44% (inactive) | 
CC1CCCC(NC(=O)c2cc(-c3ccncc3)nc3ccccc23)C1C (stereo not drawn) | 182% (inactive) | 
CCC(=O)N(Cc1cc2cc(OC)ccc2[nH]c1=O)c1ccccc1C | 11.2% (inactive) | 
Cc1cccc2c1N(CC(=O)OC(C)C)C(=O)C2=O | 10.9% (inactive) | 
CCCCN1CC(CO)Oc2cccc(F)c2S1(=O)=O (stereo not drawn) | -9.57% (inactive) | 
Cc1nnc(N/N=C/c2ccccn2)[nH]c1=O |  | 2.59 µM (active)
CC(=O)c1ccc(OCCN2CCOCC2)cc1 | 1.39% (inactive) | 
CCN(/N=C/c1ccccc1)c1cc(=O)n(C)c(=O)[nH]1 | -8.5% (inactive) | 
O=C(O)/C=C/C(=O)Nc1ccc(F)cc1F | 18.2% (inactive) | 
Cc1ccc(S(=O)(=O)N2CCN(C(=O)COC(=O)CNC(=O)c3ccc(C(C)(C)C)cc3)CC2)c(C)c1 | -2.41% (inactive) | 
C/C(CC(=O)Nc1ccc(N(C)C)cc1)=N\NC(=O)c1ccccc1F | -3.45% (inactive) | 
Cc1cccc(-n2ncc(Cl)c(Cl)c2=O)c1 |  | 3.26 µM (active)
CCN(CC(=O)NCc1ccc(F)cc1)S(=O)(=O)c1ccc(Cl)s1 | -1.33% (inactive) | 
CC[C@]12c3[nH]c4ccc(OC)cc4c3CCN1C(=O)C(CC(=O)NCCN1CCOCC1)C[C@@H]2C(=O)N1CCN(C(=O)C2CC2)CC1 (stereo partly drawn) | 1.05% (inactive) | 
O=C(Nc1ccccc1)Nc1nc2ccccc2s1 | -1.93% (inactive) | 
Cc1ccnc(SCCn2c(Br)nc3c2c(=O)[nH]c(=O)n3C)n1 | -10.4% (inactive) | 
COc1ccc2c(c1)c(=Cc1ccc(N(C)C)cc1)c1cc(-c3ccccc3)[n+](C)n12 | -16.6% (inactive) | 
O=C(CCc1nc(-c2ccccc2)no1)Nc1cccc(C(=O)NC2CC2)c1 | -2.58% (inactive) | 
C[C@H](NS(=O)(=O)c1ccc(Cl)cc1)C(=O)OCC(=O)N1CCOCC1 | -7.44% (inactive) | 

Structure (SMILES) | activity, positive = re-replication | Potency
Cc1ccnc(NC(=O)c2ccco2)n1 | 6.36% (inactive) | 
CSCCC(NS(=O)(=O)c1ccc(C)cc1)C(=O)N(C)CC(=O)Nc1ccccc1Br (stereo not drawn) | 4.3% (inactive) | 
Cc1cccc(NC(=S)N2CCCC(c3nc4ccccc4[nH]3)C2)c1 (stereo not drawn) |  | 1.03 µM (active)
CCOC(=O)c1cnc(-n2nc(C)cc2C)nc1Nc1cccc(C(C)=O)c1 | 0.919% (inactive) | 
COc1cc(NC(=O)c2cncc(-c3ccc(C#N)cc3)c2)cc(C(=O)Nc2cccc(C(F)(F)F)c2)c1 |  | 13 µM (active)
CC(=O)N(O)CCCCCNC(=O)CCC(=O)N(O)CCCCCNC(=O)CCC(=O)N(O)CCCCCNC(=O)CCC(=O)O | -0.0207% (inactive) | 
Cc1ccc(OC(=O)c2cc3ccccc3o2)cc1 | -4.63% (inactive) | 
NS(=O)(=O)c1ccc(CCNC(=O)c2ccc(Cl)c(S(=O)(=O)N3CCCCCC3)c2)cc1 | 20.2% (inactive) | 
O=c1c2ccccc2ccc2ccc(P(=O)(O)O)cc12 | -3.39% (inactive) | 
CCOC(=O)C1CCN(C(=O)c2cccc(S(=O)(=O)N(CC)c3ccccc3)c2)CC1 | 3.93% (inactive) | 
O=C(Nc1cc(S(=O)(=O)N2CCOCC2)ccc1N1CCOCC1)c1c(F)cccc1Cl | 5.34% (inactive) | 
Cc1ccc(NS(=O)(=O)c2ccc(C)c(NC(=O)COc3ccc4ccccc4c3)c2)c(C)c1 | -31.4% (inactive) | 
CN(CC(=O)Nc1ccc(F)cc1)C(=O)c1ccc(-c2ccc(Cl)cc2)o1 | 1.65% (inactive) | 
O=C1COc2ccc(C(=O)COC(=O)c3ccccc3Cl)cc2N1 | -6.39% (inactive) | 
CN(C(=O)CSc1nnc(-c2ccc3c(c2)OCO3)o1)C1CCS(=O)(=O)C1 (stereo not drawn) | -9.07% (inactive) | 
Cc1cccc(OCc2nnc(SCn3nnc4ccccc4c3=O)o2)c1 | -2.7% (inactive) | 
CC(=O)c1ccc(NC(=O)C(C)OC(=O)c2ccc(NS(=O)(=O)c3ccc4[nH]c(=O)[nH]c4c3)cc2)cc1 (stereo not drawn) | -2.03% (inactive) | 
Cc1ccc(CNC(=O)CCNC(=O)Cn2ccc3ccccc3c2=O)cc1 | -0.229% (inactive) | 
COc1ccc(-c2sc3ccc(OC)cc3c2C#Cc2ccccn2)cc1 |  | 18.4 µM (active)
O=C(Nc1nnc(SCc2c(Cl)cccc2Cl)s1)c1cccc([N+](=O)[O-])c1 | 21% (inactive) | 
COc1ccc(OC)c(/C(C)=N\NC(=O)c2cc3cc(Cl)ccc3n2C)c1 |  | 14.6 µM (active)
CCc1ccccc1NC(=O)c1ccc2snnc2c1 | 6.7% (inactive) | 
O=C1CCCCC1C(=O)c1ccccc1 (stereo not drawn) | 1.46% (inactive) | 
COc1cccc(-n2c(SCC(=O)NC3CCS(=O)(=O)C3)nc3ccccc3c2=O)c1 (stereo not drawn) | -0.959% (inactive) | 
COc1ccccc1C(=O)NCC(=O)NCCSc1ccc(Br)cc1 | -0.726% (inactive) | 
